tested on: VDR:RXRa (NR concentration 270 nM, RXRa partner concentration 90 nM); assay: PBM binding z-score (relative to random genomic background probes); higher = stronger binding; sequences stand for … in GC…GCGATTGACAGCGTAGAATGAAGG
Procedure: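 Protein-binding microarray (Agilent 4x180K custom design, double-stranded 60-nt probes: 5' GC cap, 34-nt variable region, 24-nt constant primer region; full probe sequence given). Purified or IVT nuclear receptor:RXRα heterodimers (3:1 NR:RXRα, mostly 270:90 nM) or homodimers were incubated for 1 h in PBS with 2% milk and no ligand, then detected with Alexa488 antibodies. Fluorescence from o1-orientation probes (~5 replicates averaged) was converted to z-scores against 500 random hg19 background probes. Variable regions are seed direct-repeat (DR0–DR5) sites, all their single-nucleotide variants and half-site ablations.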

Sequence | PBM binding z-score
CTCGAAAGGTCGGTTGAGGTGAGAATACGGATAA | 2.26
TGTCAAAGTTCAAAAGTAACGTAAGTATCCACAC | 3.97
TCACGGAGGACACGAAAGGTCAGAGCTCGACATC | 3.47
AGAACGATGGCACGCTGAGTTGATAGCAGAGTAG | -0.574
GTACCATGGTGAATAGGTCGTTGATGAGTAGGCG | -0.0102
TCTATTAGTCGAAGGGCAACCGACGAGTCCGTTT | 0.789
TTACCAAGGTGAAGGTCGTTGATCCCTCTGTAGA | 1.24
CGTCAAAGTTCAAGGTAACGGAACAGAAAGCAGC | 3.63
CCTACTAGGCCATTCAGAGGTCATTGATCATATG | 4.33
AGAATGAGGTTTTACGTAGATCAGGGAAGAAAGT | -0.19
CCGACTGGGGCAGGGTTACCATAACGCACAGCCA | 0.216
CCTACTGGGCCATCAGGTCATTGACATCAACGTT | 1.64
AGAATGAGGTTAAGATCAGTGAAACAGAATACAT | 1.47
TCTATTAGTTGATAAGGGCAACCGAAACAGCGGA | 0.713
ACTATTAGTTGACTTAGGCCAACCGATACGACGC | 0.432
TCATATGGGTAATACAGGTGAAAGTCGGCATCTA | 0.677
AGTATGAGGTTACCAAAGATCAGGGAAACGCTTG | 1.41
ATCTCTAGGTAAAGATAGTTCTGTGAATGCAAAT | 0.285
CCTCGGAGGACAGAAGATCAGAGCTGTCCGCTTT | -0.618
GCTGCTAGGTCCACTGATGGTCAGCTAAAGCTCG | -0.609

Sequence | PBM binding z-score
CAAACTAGGTCACCGGAAGGTCAACGTCCGCATG | 5.72
ACTAGCAGGCCAAGGGTTACTCAAGATTAGTCCG | 0.0944
ACTAGAAGGCCAAGTTTGGGTCACTCAAACAAAG | 1.28
ACTATTAGTTGAGACGAGGGCAAACGATAGGTTG | 0.775
ATCTCTAGGTCAAGATAGTTCAGTGAATGCAAAT | 4.44
GATACAGGGTCAAGGCCAGCGTACGCGTATTGAT | 3.89
TGAATGACGTTATAAGATCAGGGAACGTTGCAAA | 0.104
CAAACTAGGTCTAGGTCAAAGTCGGTTTGTGCCA | 1.84
GCTAGTTGGTCAGTAAAAGGTCACAGACCGGTCG | 3.94
CCTTACGGGTCAAGGTCATAGCACGGGTGGTACG | 5.14
ACTAGCAGGCCAAGGCTCACTCAAGATTAGTCCG | -0.781
CCAGACAGGTGAGAAGGTAACTGAGCCTCGATTA | -0.0476
CCGAGGAGGTTATGGGGCATTCAGGCAACGGTGA | 0.925
AATACATGGTCACTAGGCCAGAGTAGGTACGAAT | -0.0294
TAGCCTAGGTCATGCGGGCCAGTATCGTGTCGGC | 2.81
CGTCCAAGGTCAAGGACAGTGAAAGAGACTCGAA | 3.75
CAAGCTAGGTCACCGGAAGGTCAAAGTCCGCATG | 6.18
GCATATAGGTAATACAAGGGGAAAGTCCGATTGT | -0.0932
TCTATTAGTTGAAGGGCAACGGACGAGTCCGTTT | 1.06
CGTCCAAGCTCAAAGGTCAGTGAAGAGATGACGG | 2.31
